# MT1-MMP txn act: activates MT1-MMP transcription; 86,000 tested, 0.16% active; HT1080 MT1-MMP promoter luciferase reporter, luminescence, overnight; active compounds read high; activation factor at 10 µM;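 active = activation factor of at least 2 for MT1-MMP transcription at 10 µM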
# ERb SRC1 inh: blocks coactivator binding to human estrogen receptor beta; 86,000 tested, 1.3% active; Q92731; TR-FRET ER-beta LBD / SRC1-Cy5 peptide binding; receptor agonist-loaded with 1 µM estradiol; inhibition, % at 25.6 µM;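 active = compounds whose percent inhibition of the receptor-coactivator binding signal exceeds about 50% in the single-dose screen, limit read from the data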
# MMP13 inh: blocks human MMP13 activity; MMP-13 fTHP FRET cleavage, Mca fluorescence; AID 570; 65,000 tested, 0.07% active; inhibition, % at 4 µM;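 active = inhibition above the mean of compound-free control plate wells plus 3 SD, cut at about 14% in these data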
# Smad3 inh: inhibitors of human Smad3 transcription factor binding. P84022. TR-FRET Smad3/Dy647-FoxH1 peptide binding, europium anti-His. inhibition, % at 25 µM. 88,000 tested, 0.29% active. AID 630;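 active = compounds that reduce the energy-transfer binding signal between the protein and its labelled peptide by more than half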
# Target sequence (P84022 whole entry, looked up): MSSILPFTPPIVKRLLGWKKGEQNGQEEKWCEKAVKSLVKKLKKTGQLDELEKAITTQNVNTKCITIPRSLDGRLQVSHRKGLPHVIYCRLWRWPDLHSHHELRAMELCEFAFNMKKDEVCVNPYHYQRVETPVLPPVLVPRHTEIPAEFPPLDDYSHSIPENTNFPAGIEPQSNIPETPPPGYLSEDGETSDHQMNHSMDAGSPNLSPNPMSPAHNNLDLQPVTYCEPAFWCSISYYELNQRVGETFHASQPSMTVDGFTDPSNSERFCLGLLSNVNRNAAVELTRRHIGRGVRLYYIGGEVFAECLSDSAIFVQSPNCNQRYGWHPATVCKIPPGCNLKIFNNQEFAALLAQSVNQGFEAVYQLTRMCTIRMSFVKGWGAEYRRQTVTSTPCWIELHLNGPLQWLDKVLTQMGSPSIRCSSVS
# ERa coact pot: enhances coactivator binding to human estrogen receptor alpha. AID 639. P03372. TR-FRET ERalpha-LBD/SRC-Cy5 coactivator binding, 2 h; 100 = basal binding, no effect. 86,000 tested, 1.3% active. coactivator binding (% of control), % at 25.6 µM; in the data active = activity above about 200%;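 also: binding measured in presence of low estradiol as agonist stimulus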
# ERa SRC1 inh: blocks coactivator binding to human estrogen receptor alpha. TR-FRET ER-alpha LBD / SRC-1 peptide, estradiol-bound. inhibition, % at 25.6 µM. 86,000 tested, 1.7% active; in the data active = inhibition above about 50%
# Hits are given with their value; - = inactive; . = not tested or not shown; [ ] = another dose, or the depositor's remark. In the library only some 3.5% were active in any assay of this set; here they are far more common.
SMILES,MT1-MMP txn act,ERb SRC1 inh,MMP13 inh,Smad3 inh,ERa coact pot,ERa SRC1 inh
COc1ccc(-c2ccc(C#N)c(SCC(=O)OCc3ccccc3)n2)cc1OC,-,-,.,-,206[fluorescence artefact?],-
COc1ccc(-n2c(Cc3cccn3C)nnc2SCC(=O)N2CCC(C)CC2)cc1,-,-,-,-,-,-
C=CCn1c(=O)c2ccccc2n2c(SCc3cc(=O)n4ccsc4n3)nnc12,-,-,-,-,-,-
Cc1cccc(C)c1NC(=O)CSc1nnc(-c2ccco2)c(-c2ccco2)n1,-,83[fluorescence artefact?],.,-,-,84[fluorescence artefact?]
O=C(CSc1nnc(-c2ccncc2)n1-c1ccc(F)cc1)NC(=O)NCc1ccco1,-,55[fluorescence artefact?],-,-,-,68[fluorescence artefact?]
CS(=O)(=O)c1ccc2nc(NC(=O)CCC(=O)c3cccs3)sc2c1,-,-,-,-,-,68
CN(CC(=O)N1CCCC1)S(=O)(=O)c1cc(Cl)ccc1Cl,-,-,-,-,-,-
O=C(C1CCN(S(=O)(=O)c2cccnc2)CC1)N1CCN(c2cccc(Cl)c2)CC1,.,-,.,-,-,-
c1ccc(Cc2nnc3sc(-c4ccco4)nn23)cc1,-,59,-,-,-,64[fluorescence artefact?]
O=Cc1ccc2oc3nc4n(c(=O)c3c(=O)c2c1)CCCS4,-,58,.,-,-,66
Clc1ccc(SCc2cn3ccsc3n2)cc1,-,-,-,-,366[fluorescence artefact?],-
CCCCOc1ccc(NC(=O)C2CC=CCC2C(=O)O)cc1 (centres undefined),-,-,-,-,-,-
O=C(CSc1nnnn1-c1ccc2c(c1)OCCO2)c1cccc2c1OCCO2,-,-,-,-,375[fluorescence artefact?],-
CC1=C(C(=O)NC(C)c2ccc3c(c2)OCCO3)C2(CCC(C)CC2)OC1=O (centres undefined),-,.,-,.,.,.
CN(C)CCCN(C(=O)c1cccs1)c1nc(-c2ccccc2)cs1,-,-,-,-,-,-
COc1ccc(NC(=O)c2sc3cc(C(F)(F)F)cnc3c2-c2cccs2)cc1,-,-,.,-,232.9[fluorescence artefact?],-
Nc1ccc2nc(-c3ccc(N)c(Cl)c3)[nH]c2c1,-,54[fluorescence artefact?],.,-,-,92[fluorescence artefact?]
c1ccc(-c2nccc(-c3ccc(-n4cnc5ccccc54)cc3)n2)cc1,-,63[fluorescence artefact?],.,-,-,92[fluorescence artefact?]
CNC(=O)CN1C(=O)CSc2ncccc21,-,-,-,-,-,-
O=C(CCCCCn1c(=S)[nH]c2cc3c(cc2c1=O)OCO3)N1CCN(C(=O)c2ccco2)CC1,-,-,-,-,211[fluorescence artefact?],-
Cc1ccc(OCc2nn3c(-c4n[nH]c5c4CCC5)nnc3s2)cc1,-,54,-,-,-,73[fluorescence artefact?]
CC1(c2ccccc2)NC(=O)N(CC(=O)NC(=O)NC2CCCC2)C1=O (centres undefined),-,-,-,-,-,-
O=C(CCC(=O)c1cccs1)Nc1nnc(C2CC2)s1,-,-,-,-,-,52
Cc1[nH]n(-c2ccc(S(=O)(=O)O)cc2)c(=O)c1N=Nc1ccccc1,.,.,.,-,.,.
CC(=O)c1c(C)[nH]c(C(=O)NCCC2=CCCCC2)c1C,-,.,-,.,.,.
SMILES,MT1-MMP txn act,ERb SRC1 inh,MMP13 inh,Smad3 inh,ERa coact pot,ERa SRC1 inh
CC1CCN(Cc2ccc(NC(=O)C3CCN(c4nnc(-n5cccc5)s4)CC3)cc2)CC1,-,72[fluorescence artefact?],-,-,-,85[fluorescence artefact?]
CSc1ccccc1C(=O)Nc1nccs1,-,-,.,-,-,76[fluorescence artefact?]
CCCCc1nc2sc3c(SCC(=O)NCc4ccco4)ncnc3c2c2c1CCC2,-,-,.,-,575[fluorescence artefact?],-
CCn1c(CSc2nnc3ccccn23)nc2cc(C(=O)O)ccc21,-,-,-,-,-,-
CC(=O)C1=C(C)NC(SCC(=O)c2ccc(-c3ccccc3)cc2)=C(C#N)C1c1cccnc1 (centres undefined),-,-,.,-,355[fluorescence artefact?],-
Cc1ccc(S(=O)(=O)N2CCN(S(=O)(=O)N3CCOCC3)CC2)c(C)c1,-,-,.,-,-,-
Cc1nc(-c2ccccc2)nc2[nH]c(-c3ccccc3)cc(=O)c12,-,-,.,-,334.2[fluorescence artefact?],-
CCC(CC)C(=O)NCc1ccc2c(c1)cc(C)n2C,-,.,-,.,.,.
Cc1cc(C(=O)OCC(=O)N2CC(C)CC(C)C2)c(C)o1 (centres undefined),-,-,-,-,-,-
COc1ccc(Cc2nc3ccc(S(=O)(=O)N4CCOCC4)cc3[nH]2)cc1OC,-,-,.,-,-,-
CCOC(=O)c1c(NC(=O)C(F)(OC)C(F)(F)F)sc2c1CCN(C)C2 (centres undefined),-,-,-,-,-,-
CCN1CCc2nc(NC(=O)CC(c3ccccc3)c3ccccc3)sc2C1,-,-,.,-,282[fluorescence artefact?],-
CC1(C)CC(=O)c2cnc(N)nc2C1,2.4,-,.,-,-,-
O=c1cc(N2CCN(c3ccccc3)CC2)[nH]c(=O)n1C1CCCCC1,-,.,-,.,.,.
CCC(=O)Oc1ccc(C(CC)C(CC)c2ccc(OC(=O)CC)cc2)cc1 (centres undefined),-,-,-,-,577,-
CCOC(=O)COn1c(=O)c(=O)n(O)c2ccccc21,-,50[fluorescence artefact?],-,-,-,-
CN(C)C/C(Cl)=C(\Cl)c1ccccc1,-,-,-,-,-,-
O=C1CCCC2=C1C(c1ccncc1)c1c(nc(SCc3ccccc3Cl)[nH]c1=O)N2 (centres undefined),-,-,-,-,-,-
COC(=O)c1sc2nc(CSc3nc4ccc(C)cc4[nH]3)[nH]c(=O)c2c1C,-,-,.,-,-,-
CCOC(=O)C1=C(O)/C(=C\c2ccc(CNC(=O)C(=O)Nc3ccc(C)c(C)c3)o2)N=C1C,-,55,.,-,-,72
O=C(O)COCC(=O)Nc1ccc2c(c1)CCC2,-,-,-,-,-,-
CCN(CC)S(=O)(=O)c1ccc(N=Nc2c(C)[nH]n(C(N)=S)c2=O)cc1,-,-,.,-,-,-
CCOc1ccc(C(=O)Nc2ccc(NC(=O)c3ccco3)c(Cl)c2)cc1Cl,-,-,.,-,715[fluorescence artefact?],-
O=S(=O)(NCCc1csc(-c2cccnc2)n1)c1cccs1,-,.,-,.,.,.
COc1cc(NC(=O)c2cc3c(C)nc4ccccc4c3o2)cc(OC)c1OC,-,-,-,-,-,-
CCCc1c(C)c2ccc(OCC(C)=O)cc2oc1=O,-,-,-,-,-,-
COc1cc(C(Nc2ccccn2)c2ccc3ccc(C)nc3c2O)cc(OC)c1O (centres undefined),-,65,-,-,-,64[fluorescence artefact?]
NS(=O)(=O)c1ccc(NCc2cnc3ccccc3c2)cc1,.,.,.,102,.,.
Cc1ccc(S(=O)(=O)c2cc3c(=O)n4ccccc4nc3n(Cc3ccco3)c2=N)cc1,-,63[fluorescence artefact?],-,-,-,-
CSc1nnc(-c2ccco2)c(-c2ccco2)n1,-,91[fluorescence artefact?],-,-,-,90[fluorescence artefact?]

# Assay outcomes (PubChem BioAssay)
